# Data: PubChem BioAssay AID2284114 (EPA ToxCast)
# Calls of active or inactive are those of the source. The calls were made as follows: active = hit-call score of the fitted dose curve at least 0.9, where 1 is the maximum; inactive = score below 0.9.
# Target: human MSK1 (RPS6KA5) AGC Kinase, RPS6KA5 (gene 9252) (UniProt O75582)
# Experiment: ERF_FR_ENZ_hMSK1: Eurofins (ERF) Enzymatic Radiometric [Km ATP] KinaseProfiler LeadHunter Assay for human MSK1 (RPS6KA5) AGC Kinase
# Procedure: ERF_FR_ENZ_hMSK1 is a biochemical, single-readout assay that uses extracted gene-proteins in a cell-free assay. Measurements were taken 0.16 hour after chemical dosing in a 96-well plate. See MSK1 Human AGC Kinase Enzymatic Radiometric Assay [Km ATP], Cerep.ERF_FR_ENZ_hMSK1 is an assay component calculated from the ERF_FR_ENZ_hMSK1 assay. It is designed to measure enzyme activity using a type of enzyme reporter as detected by scintillation counting with radiometry technology.Data from the assay component ERF_FR_ENZ_hMSK1 was analyzed at the assay endpoint, ERF_FR_ENZ_hMSK1, in the positive analysis fitting direction relative to DMSO as the negative control and baseline of activity. Using a type of enzyme reporter, loss-of-signal activity can be used to understand changes in enzymatic activity as they relate to gene MSK1. To generalize the intended target to other relatable targets, this assay endpoint is annotated to the kinase intended target family, where the subfamily is serine/threonine kinase.
# MSK1 (h) is incubated with 8 mM MOPS pH 7.0, 0.2 mM EDTA, 30 uM […], 10 mM MgAcetate and [g- 33P]-ATP (specific activity and concentration as required). The reaction is initiated by the addition of the Mg/ATP mix. After incubation for 40 minutes at room temperature, the reaction is stopped by the addition of phosphoric acid to a concentration of 0.5%. […]
# human MSK1 (RPS6KA5) AGC Kinase, RPS6KA5 (gene 9252), sequence (O75582 whole entry, looked up): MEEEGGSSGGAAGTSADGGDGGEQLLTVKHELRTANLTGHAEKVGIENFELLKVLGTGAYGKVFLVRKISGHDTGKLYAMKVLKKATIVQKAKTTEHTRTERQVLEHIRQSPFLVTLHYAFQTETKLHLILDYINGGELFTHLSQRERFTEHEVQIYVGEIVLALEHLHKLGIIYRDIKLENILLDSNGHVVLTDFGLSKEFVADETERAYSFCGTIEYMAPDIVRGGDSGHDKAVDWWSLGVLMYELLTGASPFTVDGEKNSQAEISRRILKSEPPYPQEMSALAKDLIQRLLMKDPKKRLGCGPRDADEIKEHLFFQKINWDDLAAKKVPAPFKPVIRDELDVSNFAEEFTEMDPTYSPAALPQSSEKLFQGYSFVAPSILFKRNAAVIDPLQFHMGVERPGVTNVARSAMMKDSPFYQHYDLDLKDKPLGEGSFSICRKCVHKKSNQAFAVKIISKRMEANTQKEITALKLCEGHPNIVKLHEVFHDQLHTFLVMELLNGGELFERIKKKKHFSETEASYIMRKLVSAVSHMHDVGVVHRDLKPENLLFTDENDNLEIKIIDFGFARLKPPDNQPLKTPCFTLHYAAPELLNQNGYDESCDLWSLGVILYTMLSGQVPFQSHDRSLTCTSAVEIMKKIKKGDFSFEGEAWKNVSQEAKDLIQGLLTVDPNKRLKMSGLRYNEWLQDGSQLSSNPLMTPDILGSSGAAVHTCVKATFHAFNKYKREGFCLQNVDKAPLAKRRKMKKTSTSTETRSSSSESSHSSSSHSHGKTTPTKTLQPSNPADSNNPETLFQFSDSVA
row,Compound,AC50
1,O=C(/C=C/c1ccc(O)cc1)CC(=O)/C=C/c1ccc(O)cc1,5 µM (active)
2,COc1cc(CCC(=O)CC(=O)CCc2ccc(O)c(OC)c2)ccc1O,2.12 µM (active)
